We go through 6 compounds from PubChem BioAssay (NCATS).

Each structure is given as a SMILES string. Several values for one entry are separate records, joined by “and”; a condition that tells them apart may be missing. Equal entries are not always repeated. Results filed as inconclusive are left out. More than one record can exist for a structure, and the calls need not agree. Activity calls are given as the source filed them. Calls come from the whole dose curve; as a rule, active = well fitted curve in the direction sought with a large enough effect; inconclusive = small, poorly fitted or top-dose-only effect, or another doubt; inactive = no such curve, though single readings can be large; an effect the other way counts as inactive or inconclusive.

The subject of experiment [1] is TAB109. Briefly: qHTS profiling for inhibitors of Plasmodium falciparum proliferation (AID 504749).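 Note: 0% = DMSO vehicle and full inhibition = artemisinin control; nearly all actives have a fitted effect of over 60% in size.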 To be noted: P. falciparum in erythrocytes, SYBR Green DNA, 72 h; series mostly up to 28.7 µM. The method in brief:
(§1)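 P. falciparum-infected erythrocytes (0.3% parasitemia, 2.5% hematocrit) incubated with compound 72 h at 37 C, 5% CO2. Parasite DNA detected by SYBR Green after lysis, overnight at room temperature; normalised to 0.29 uM artemisinin and DMSO.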
On the technique in general: In qHTS, concentration-response curves come from the screen itself.

The test system of experiment [2] is TAB113. The description is as above. The following applies: P. falciparum in erythrocytes, SYBR Green DNA, 72 h; series mostly up to 28.7 µM. The method in brief:
as §1

Experiment [3] concerns TAB165. The experiment is described as above. To be noted: P. falciparum in erythrocytes, SYBR Green DNA, 72 h; series mostly up to 28.7 µM. A digest of the protocol: as §1
Experiment [4] has as its system W2. The description is as above. To be noted: P. falciparum in erythrocytes, SYBR Green DNA, 72 h; series mostly up to 28.7 µM. A digest of the protocol:
as §1

Experiment [5] concerns CRL-7250. Kind of experiment: Cytotoxic Profiling of Annotated Libraries Using Quantitative High-Throughput Screening (AID 1296008). For max response: % is set by controls: 0 for no effect and ±100 for the full control effect. Note: nearly all actives have a fitted effect of over 60% in size. The following applies: Five cell lines viability, CellTiter-Glo ATP luminescence, 48-72 h; max response: stronger effect = lower value. The method in brief: (§2)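 Cells exposed to compounds for 48 or 72 hr at 37 degrees Celsius. Viability read as ATP-coupled luminescence with CellTiter-Glo after 10 min at room temperature.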
(In general: Cellular ATP, detected with luciferase, serves as a proxy for viable cell number.)

Experiment [6] deals with HEK293. The description is as above. To be noted: Five cell lines viability, CellTiter-Glo ATP luminescence, 48-72 h; max response: stronger effect = lower value. The method in brief: as §2
The subject of experiment [7] is HaCat. The description is as above. To be noted: Five cell lines viability, CellTiter-Glo ATP luminescence, 48-72 h; max response: stronger effect = lower value. A digest of the protocol: as §2
The test system of experiment [8] is KB-3-1. The description is as above. The following applies: Five cell lines viability, CellTiter-Glo ATP luminescence, 48-72 h; max response: stronger effect = lower value. A digest of the protocol:
as §2

For experiment [9], the system named is NIH3T3. Described as above. The following applies: Five cell lines viability, CellTiter-Glo ATP luminescence, 48-72 h; max response: stronger effect = lower value. A digest of the protocol:
as §2

For experiment [10], the system named is HACAT. Briefly: qHTS assay to identify novel small-molecules to repurpose for Merkel cell carcinoma treatment (AID 1296009). For activity change, negative = cytotoxicity: % is set by controls: 0 for no effect and ±100 for the full control effect. Note: nearly all actives have a fitted effect of over 60% in size. Note: potency is the fitted concentration of half-maximal effect. To be noted: MCC and control cell lines, CellTiter-Glo viability, 72 h; at 44.8 µM (top of the series) unless noted. The method in brief:
(§3)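 Cells were treated for 72 hr at 37 degree celsius with compounds in 8- or 11-point dose response. Viability was read by CellTiter-Glo luminescence, normalized to no-cell (cytotoxicity) and DMSO controls.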

Experiment [11] concerns HEK293T. The description is as above. The following applies: MCC and control cell lines, CellTiter-Glo viability, 72 h; at 44.8 µM (top of the series). A digest of the protocol:
as §3

Experiment [12] has as its system MCC-13. The description is as above. To be noted: MCC and control cell lines, CellTiter-Glo viability, 72 h; series mostly up to 46 µM. The method in brief: as §3
The subject of experiment [13] is MKL-1. The experiment is described as above. The following applies: MCC and control cell lines, CellTiter-Glo viability, 72 h; series mostly up to 46 µM. The method in brief:
as §3

The test system of experiment [14] is MKL-2. Described as above. The following applies: MCC and control cell lines, CellTiter-Glo viability, 72 h; series mostly up to 46 µM. A digest of the protocol: as §3
Experiment [15] concerns NIH3T3. The description is as above. The following applies: MCC and control cell lines, CellTiter-Glo viability, 72 h; at 44.8 µM (top of the series) unless noted. The method in brief:
as §3

For experiment [16], the system named is UISO. Described as above. The following applies: MCC and control cell lines, CellTiter-Glo viability, 72 h; series mostly up to 46 µM. A digest of the protocol:
as §3

Experiment [17] concerns WaGa. The description is as above. To be noted: MCC and control cell lines, CellTiter-Glo viability, 72 h; series mostly up to 46 µM. The method in brief: as §3
For experiment [18], the system named is C33A. Kind of experiment: Primary qHTS to identify gynecologic anti-cancer compounds using libraries of approved drugs and bioactive compounds (AID 1345084). Note: % is set by controls: 0 for no effect and ±100 for the full control effect; nearly all actives have a fitted effect of over 55% in size. The following applies: Gynecologic cancer cell panel viability, ATPlite luminescence, 48 h; series mostly up to 57.5 µM. A digest of the protocol:
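Luminescence from the ATPlite ATP-monitoring reagent indicates viable cell number; lower signal means cytotoxicity. Cells received compound 16 h after seeding and were exposed for 48 h across five concentrations.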

In experiment [19] the test system is CRL-7250. Kind of experiment: qHTS assay to identify novel small-molecules to repurpose for Merkel cell carcinoma treatment (AID 1296009). For activity change, negative = cytotoxicity: % is set by controls: 0 for no effect and ±100 for the full control effect. Note: nearly all actives have a fitted effect of over 60% in size. Note: potency is the fitted concentration of half-maximal effect. The following applies: MCC and control cell lines, CellTiter-Glo viability, 72 h; series mostly up to 44.8 µM. A digest of the protocol:
as §3

Experiment [20] has as its system MCC-26. Described as above. To be noted: MCC and control cell lines, CellTiter-Glo viability, 72 h; series mostly up to 46 µM. The method in brief:
as §3

Consider `CCN(C(C)=O)c1cccc(-c2ccnc3c(C#N)cnn23)c1`, for which the Potency entry in experiment [1], in [2], in experiment [3], in experiment [4], in experiment [12] and in experiment [13] was “inactive” in each case. In addition, the Potency result in experiment [14], in [16], in experiment [17] and in experiment [18] was “inactive” each time. For the same compound, the max response is -2.01% (inactive) in experiment [5] and 1.34% (inactive) in experiment [8]. Moreover, the outcome in [6], in experiment [7], in experiment [9], in [10], in experiment [11] and in experiment [15] was inactive.
As for `Cn1c(CCCC(=O)O)nc2cc(N(CCCl)CCCl)ccc21`, the Potency result in experiment [2], in [3], in experiment [12], in experiment [13], in experiment [16] and in experiment [18] was “inactive” each time. Besides, the max response in experiment [5] is 3.94% (inactive); in experiment [6], 1.54% (inactive); in experiment [7], -5.87% (inactive) and -9.93% (inactive); in experiment [8], 3.92% (inactive) and 3.13% (inactive); in experiment [9], -2.08% (inactive) and -18.1% (inactive). The compound was called inactive in experiment [5], in experiment [6], in [19] and in experiment [11]. Also, in [17], the Potency was 18.8 µM (active) and inactive.
Regarding `CC(C)=CC1C(C(=O)OCc2cccc(Oc3ccccc3)c2)C1(C)C` (stereo not drawn), the Potency result in experiment [1], in experiment [2], in [3], in [12], in experiment [13] and in experiment [14] was “inactive” throughout. For the same compound, the Potency entry in experiment [16], in [17] and in [18] was “inactive” in each case. The compound was classed as inactive in [5], in experiment [6], in experiment [9], in [19], in experiment [11] and in experiment [15]. In addition, the results for the max response in experiment [7] and in experiment [8] were 2.03% (inactive) and 3.42% (inactive), respectively.
Take `Cc1cccc(C)c1NC(=O)CN1CCCC1=O`: the max response in experiment [5] is 0.285% (inactive) and 2.07% (inactive); in experiment [6] it was 2.15% (inactive); in [7] it was 3.48% (inactive) and 0.767% (inactive); in [8], -16.8% (inactive) and -6.89% (inactive); in experiment [9] it was 1.47% (inactive) and -1.95% (inactive). Further, the compound was called inactive in experiment [6] and in [11]. Further, the Potency result in experiment [12], in [13], in [14], in [16], in [17] and in experiment [18] was “inactive” in each case.
For `NCC(CC(=O)O)c1ccc(Cl)cc1` (stereo not drawn), the Potency result in experiment [1], in experiment [2], in [3] and in experiment [4] was “inactive” throughout. Further, the max response was 2.02% (inactive) in [5], -1.23% (inactive) in experiment [6], 2.79% (inactive) in experiment [8] and 0.0761% (inactive) in [9]. The call in [7] was inactive. Moreover, in [10], the outcome was “inactive [at 0.588 µM]”. Further, the activity change, negative = cytotoxicity in [12] is -6.05% [at 0.597 µM] (inactive); in experiment [20], -16.1% [at 0.597 µM] (inactive); in [13] it was -6.57% [at 0.597 µM] (inactive); in [14] it was -11.6% [at 0.597 µM] (inactive); in experiment [16], -4.03% [at 0.597 µM] (inactive); in experiment [17] it was -6.81% [at 0.597 µM] (inactive). In addition, the activity change, negative = cytotoxicity in [18] was 1.19% [at 0.462 µM] (inactive).
For `CCCN1CCC[C@@H]2Cc3nc(N)ncc3C[C@H]21`, the compound was called inactive in experiment [5], in experiment [7], in experiment [19] and in [10]. Besides, the results for the max response in [6], in experiment [8] and in [9] were -17.9% (inactive), 14.3% (inactive) and -7.61% (inactive), respectively. Also, the Potency entry in experiment [12], in experiment [14], in experiment [17] and in [18] was “inactive” throughout. For the same compound, the Potency in experiment [16] is 29.9 µM (active).
